From PMC7826789 (International Journal of Molecular Sciences, 2021)

test system: MAP3K2; details: Compound Concentration (nM):1000
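Note: KINOMEscan scanMAX binding as percent activity remaining versus control; lower means stronger binding.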

SMILES	Percent Control
O=C(Nc1n[nH]c2nc(-c3ccc(O)cc3)c(Br)cc12)C1CC1 [SB-725317]	84%
CC1=C(C(=O)Nc2ccc3[nH]ncc3c2)C(c2ccc(Cl)c(Cl)c2)CC(=O)N1 (centres unmarked) [GSK299115A]	85%
NS(=O)(=O)c1ccc(N/N=C2\C(=O)Nc3ccc(Cl)cc32)cc1 [GW280670X]	100%
CC1=C(C(=O)Nc2ccc3[nH]ncc3c2)C(c2ccc3ccccc3c2)CC(=O)N1 (centres unmarked) [GSK270822A]	60%
COc1cccc(-c2c[nH]c3c(N/N=C/c4ccncc4)ncnc23)c1 [GW814408X]	65%
NS(=O)(=O)c1ccc(N/N=C2\C(=O)Nc3ccc(C(=O)NCCc4c[nH]cn4)cc32)cc1 [GW300660X]	82%
CN(C)CCNC(=O)Nc1ccc(N(C)c2ccnc(Nc3ccc(CS(C)(=O)=O)cc3)n2)cc1.Cl [GW830900A]	69%
COc1ccc2cc(-c3c(-c4ccncc4)nc(-c4ccc(S(C)(=O)=O)cc4C)n3C)ccc2c1 [SB-633825]	60%
NS(=O)(=O)c1ccc(N/N=C2\C(=O)Nc3ccc(-c4cnco4)cc32)cc1 [GW276655]	79%
CN(C)c1cc2c(Nc3ccc4c(cnn4Cc4ccccc4)c3)ncnc2cn1 [GW282974X]	90%
COc1ccc2c(-c3ccnc(Nc4cccc(OC(F)(F)F)c4)n3)cnn2n1 [GW810372X]	96%
Cl.O=C(O[C@H]1CN[C@H](C#Cc2cc3ncnc(Nc4ccc5c(cnn5Cc5ccccc5)c4)c3s2)C1)N1CCOCC1 [GSK200398A]	97%
CCS(=O)(=O)c1ccc(OC)c(Nc2ncc(-c3cccc(OC)c3)o2)c1 [GW580509X]	100%
CCc1ccc(Oc2nccc(-c3c(-c4ccc(F)cc4)ncn3C3CCNCC3)n2)cc1 [SB-242719]	98%
NS(=O)(=O)c1ccc(N/N=C2\C(=O)Nc3ccc(C(=O)NCc4ccncc4)cc32)cc1 [GW300657X]	87%
COc1ccc(COc2ccc(Cc3cnc(N)nc3N)cc2OC)cc1 [GW632580X]	97%
NS(=O)(=O)c1ccc(Nc2ncc(-c3ccccc3)o2)cc1 [GW572399X]	87%
COC(=O)Nc1nc2ccc(Oc3ccc(NC(=O)Nc4cc(C(F)(F)F)ccc4F)cc3)cc2s1.Cl [GW693917A]	92%
COc1cc(C)c(N(C)C(=O)CN(C)C)cc1Nc1nc(Nc2cccc(F)c2C(N)=O)c2cc[nH]c2n1 [GSK2219385]	93%
COc1cc(N2CCN(C(C)C)CC2)ccc1Nc1nc(Nc2ccc(F)cc2C(=O)NC[C@@H](O)CO)c2cc[nH]c2n1 [GSK1392956A]	100%
CC(C)COC(=O)c1ccc2c(c1)/C(=C/Nc1ccc(S(N)(=O)=O)cc1)C(=O)N2 [GW416981X]	66%
Cl.c1ccc(Cc2nc3ccc(Nc4ncnc5ccccc45)cc3[nH]2)cc1 [GR269666A]	100%
CCn1c(-c2nonc2N)nc2c(C#CC(C)(C)O)nc(OCCNC)cc21.Cl [GSK949675]	6.9%
COc1cc2ncn(-c3cc(O[C@H](C)c4ccccc4Cl)c(C(N)=O)s3)c2cc1OC [GSK237701A]	84%
COc1cccc(-n2ncc3c(N/N=C/c4ccncc4)ncnc32)c1 [GW784752X]	100%
C[C@@H](Oc1cc(-n2cnc3ccc(OC4CCN(C)CC4)cc32)sc1C(N)=O)c1ccccc1Cl [GSK579289A]	83%
Cl.O=C(Nc1ccc(Oc2ccc3[nH]c(NC(=O)c4ccccc4)nc3c2)cc1)Nc1cc(C(F)(F)F)ccc1F [GW709042A]	100%
C/C(Nc1ccc(S(N)(=O)=O)cc1)=C1/C(=O)Nc2ccccc21 [GW335962X]	53%

test system: MAP3K3; details: Compound Concentration (nM):1000

SMILES	Percent Control
Cl.O=S1CCN(Cc2ccc(-c3ccc4ncnc(Nc5ccc(OCc6ccccc6)c(F)c5)c4c3)o2)CC1 [GW576924A]	100%
COc1ccc2[nH]c3c4[nH]c5ccc(OC)cc5c4c4c(c3c2c1)C(=O)NC4=O [GW296115X]	59%
COc1cc2ncnc(Nc3ccc4c(cnn4Cc4ccccc4)c3)c2cc1OC.Cl [GW282449A]	100%
COc1cc(C=NNc2ncnc3c2cnn3-c2ccccc2)ccc1O [GW513184X]	73%
COc1ccccc1-c1cc(/C=C2\C(=O)Nc3ncc(Br)cc32)cc(Br)c1O [GW442130X]	100%
CN1CCN(C(=O)c2ccc(NC(=O)Nc3ccc(N(C)c4ccnc(Nc5ccc(CS(C)(=O)=O)cc5)n4)cc3)cc2)CC1.Cl [GW830263A]	57%
O=C1Nc2ccc(C(=O)c3ccco3)cc2C1=Cc1cc(Cl)c(O)c(Cl)c1 [GW406108X]	78%
COc1cc(/C=N/Nc2ncnc3[nH]ncc23)ccc1O [GW578748X]	85%
Cc1cc(O)cc(C)c1/C=C/c1cncc(C(N)=O)c1 [GW435821X]	59%
CCS(=O)(=O)c1ccc(OC)c(Nc2ncc(-c3cccc(F)c3)o2)c1 [GW621970X]	100%
Cl.O=C(Nc1ccc(Oc2ccc3[nH]c(NC(=O)c4ccco4)nc3c2)cc1)Nc1cc(C(F)(F)F)ccc1F [GW683134A]	85%
Nc1ncnc2occ(-c3ccc(NC(=O)Nc4cc(C(F)(F)F)ccc4F)cc3)c12 [GW770249X]	91%
O=C(Nc1n[nH]c2nc(-c3ccc(O)cc3)c(Br)cc12)C1CC1 [SB-725317]	97%
CC1=C(C(=O)Nc2ccc3[nH]ncc3c2)C(c2ccc(Cl)c(Cl)c2)CC(=O)N1 (centres unmarked) [GSK299115A]	85%
NS(=O)(=O)c1ccc(N/N=C2\C(=O)Nc3ccc(Cl)cc32)cc1 [GW280670X]	100%
CC1=C(C(=O)Nc2ccc3[nH]ncc3c2)C(c2ccc3ccccc3c2)CC(=O)N1 (centres unmarked) [GSK270822A]	84%
COc1cccc(-c2c[nH]c3c(N/N=C/c4ccncc4)ncnc23)c1 [GW814408X]	57%
NS(=O)(=O)c1ccc(N/N=C2\C(=O)Nc3ccc(C(=O)NCCc4c[nH]cn4)cc32)cc1 [GW300660X]	96%
CN(C)CCNC(=O)Nc1ccc(N(C)c2ccnc(Nc3ccc(CS(C)(=O)=O)cc3)n2)cc1.Cl [GW830900A]	84%
COc1ccc2cc(-c3c(-c4ccncc4)nc(-c4ccc(S(C)(=O)=O)cc4C)n3C)ccc2c1 [SB-633825]	79%

SMILES	Percent Control
NS(=O)(=O)c1ccc(N/N=C2\C(=O)Nc3ccc(-c4cnco4)cc32)cc1 [GW276655]	74%
CN(C)c1cc2c(Nc3ccc4c(cnn4Cc4ccccc4)c3)ncnc2cn1 [GW282974X]	73%
COc1ccc2c(-c3ccnc(Nc4cccc(OC(F)(F)F)c4)n3)cnn2n1 [GW810372X]	90%
Cl.O=C(O[C@H]1CN[C@H](C#Cc2cc3ncnc(Nc4ccc5c(cnn5Cc5ccccc5)c4)c3s2)C1)N1CCOCC1 [GSK200398A]	89%
CCS(=O)(=O)c1ccc(OC)c(Nc2ncc(-c3cccc(OC)c3)o2)c1 [GW580509X]	100%
CCc1ccc(Oc2nccc(-c3c(-c4ccc(F)cc4)ncn3C3CCNCC3)n2)cc1 [SB-242719]	66%
NS(=O)(=O)c1ccc(N/N=C2\C(=O)Nc3ccc(C(=O)NCc4ccncc4)cc32)cc1 [GW300657X]	72%
COc1ccc(COc2ccc(Cc3cnc(N)nc3N)cc2OC)cc1 [GW632580X]	91%
NS(=O)(=O)c1ccc(Nc2ncc(-c3ccccc3)o2)cc1 [GW572399X]	100%
COC(=O)Nc1nc2ccc(Oc3ccc(NC(=O)Nc4cc(C(F)(F)F)ccc4F)cc3)cc2s1.Cl [GW693917A]	79%
COc1cc(C)c(N(C)C(=O)CN(C)C)cc1Nc1nc(Nc2cccc(F)c2C(N)=O)c2cc[nH]c2n1 [GSK2219385]	67%
COc1cc(N2CCN(C(C)C)CC2)ccc1Nc1nc(Nc2ccc(F)cc2C(=O)NC[C@@H](O)CO)c2cc[nH]c2n1 [GSK1392956A]	88%
CC(C)COC(=O)c1ccc2c(c1)/C(=C/Nc1ccc(S(N)(=O)=O)cc1)C(=O)N2 [GW416981X]	90%
Cl.c1ccc(Cc2nc3ccc(Nc4ncnc5ccccc45)cc3[nH]2)cc1 [GR269666A]	100%
CCn1c(-c2nonc2N)nc2c(C#CC(C)(C)O)nc(OCCNC)cc21.Cl [GSK949675]	28%
COc1cc2ncn(-c3cc(O[C@H](C)c4ccccc4Cl)c(C(N)=O)s3)c2cc1OC [GSK237701A]	83%
COc1cccc(-n2ncc3c(N/N=C/c4ccncc4)ncnc32)c1 [GW784752X]	84%
C[C@@H](Oc1cc(-n2cnc3ccc(OC4CCN(C)CC4)cc32)sc1C(N)=O)c1ccccc1Cl [GSK579289A]	65%
Cl.O=C(Nc1ccc(Oc2ccc3[nH]c(NC(=O)c4ccccc4)nc3c2)cc1)Nc1cc(C(F)(F)F)ccc1F [GW709042A]	84%
C/C(Nc1ccc(S(N)(=O)=O)cc1)=C1/C(=O)Nc2ccccc21 [GW335962X]	55%
